Laboratory results: ChEMBL document CHEMBL3988442, “University of Dundee, Small-Polar-MMV Screening Library” (2021)
About 1,200 (3.2%) of roughly 38,000 compounds showed an effect of 50% or more. The median lay at about -58%. Many of the other results were omitted from the sample, so strong results are more common in it than they were.

tested on: Plasmodium falciparum; assay: Calibr Malaria Delayed Death Assay SOP; type: functional, organism-based; design: scale not given: in the data most compounds retested in dose-response had high values; details: concentration 4.99e-06 (unit not given; other assays of the set use mol/L)

Row | Compound | Percent Effect [%]
1 | C=C(C)COc1cccc(CNCCc2c[nH]cn2)c1 | 26.04
2 | CCn1ncnc1CN1CCc2[nH]cnc2C1Cc1ccccc1 (configuration not stated) | -69.64
3 | O=C(NC1CCc2cc(Cl)ccc21)C1CCN(C(=O)C2CC2)CC1 (configuration not stated) | -26.17
4 | COCCN(Cc1ccccc1Cl)c1nc(CCN)nc2ccccc12 | 89.02
5 | CS(=O)(=O)NC(=O)c1nnn(-c2cccc(F)c2)c1C1CC1 | -54.99
6 | COC(=O)NCC(=O)NCC1(c2c(F)cccc2F)CCCC1 | 68.39
7 | Fc1ccc(C2(CNC3=NCCCN3)CCC2)cc1.I | -5.202
8 | Fc1cccc(C(NCc2ncc[nH]2)c2ccccc2)c1 (configuration not stated) | 67.9
9 | Fc1cnc(N2CC3(CCN(Cc4ccsc4)C3)C2)nc1.O=C(O)C(F)(F)F | -1.441
10 | Cc1ccc(-c2nc(CNS(=O)(=O)N(C)C)[nH]c2-c2ccccn2)cc1 | -8.879
11 | CC(CC(=O)c1ccco1)NC(=O)c1ccon1 (configuration not stated) | -111.2
12 | Cc1noc(C)c1CN1CC[C@H](OCC2CC2)[C@@H](Cc2ccccc2)C1 | 60.12
13 | O=C(NCCN1CCOC1=O)c1cnc(-c2cccnc2)nc1 | -89.05
14 | Cc1nc(CN2CCCC2c2ccsc2)nc2ccccc12 (configuration not stated) | 24.09
15 | O=C(NCCC(=O)N1CCCC1)c1cccnc1 | -130.5
16 | NC(=O)c1c(SCCN2CCCCC2)sc2c(O)cc(=O)[nH]c12 | 1.518
17 | COc1ccc(CN2CCC3(CC2)CC(c2cccnc2)CO3)cc1.O=C(O)C(F)(F)F.O=C(O)C(F)(F)F (configuration not stated) | -68.03
18 | CN(C)[C@@H]1CCN(c2ncc(F)cn2)[C@H]1Cc1ccncc1.O=C(O)C(F)(F)F.O=C(O)C(F)(F)F | 27.12
19 | Cn1c(N)c2c(=O)n(C)c(-c3ccc(Cl)cc3Cl)cc2c(C#N)c1=O | 5.212
20 | Cc1cc(CNC(=O)N2CCN(c3ccc(Cl)cn3)CC2)c(C)o1 | -63.56
21 | CN1C(Cn2cccn2)C[C@@H]2CN(Cc3cccnc3)CC[C@@H]21.O=C(O)C(F)(F)F.O=C(O)C(F)(F)F.O=C(O)C(F)(F)F.O=C(O)C(F)(F)F (some centres not stated) | 11.1
22 | O=C(CCc1ccccc1)NCC1CCN(Cc2cccs2)CC1 | -10.35
23 | O=C(C1=COCCO1)N1CC(Oc2nc3c(Cl)cccc3s2)C1 | -117.3

Row | Compound | Percent Effect [%]
24 | CC1=C(c2ccc(C)cc2)S(=O)(=O)N=C1N1CCc2ccccc21 | -28.82
25 | O=C(C1CCOCC1)N1CCC2(CCN(Cc3nccs3)CC2)CC1.O=C(O)C(F)(F)F | -69.08
26 | CCc1nc(Nc2cccc(C(=O)NC)c2)c2c(n1)c(C)nn2CC | -106.8
27 | CCN1CC2(CC1=O)CN(Cc1ccoc1)CCN(C(=O)C(C)C)C2 (configuration not stated) | -77.86
28 | Cc1nc(CNCC(C)c2nc3ccccc3o2)cs1 (configuration not stated) | -114.5
29 | CC1CS(=O)(=O)CCN1Cc1ccccc1N(C)C (configuration not stated) | -5.29
30 | Fc1ccc(CN2CCCC2Cn2cncn2)c2ncccc12 (configuration not stated) | 10.61
31 | Cc1nc(CNC(=O)NC(C)c2ccc3c(c2)OCCO3)cs1 (configuration not stated) | -69.15
32 | CN1CCCCCC1C(=O)N1CCN(c2ccccc2C#N)CC1 (configuration not stated) | 59.17
33 | O=S(=O)(c1ccccc1Cl)N1CCC2(CC1)OCCS2 | -115.5
34 | Cc1noc(C)c1CCC(=O)N1CCCCC1CNS(C)(=O)=O (configuration not stated) | -22.15
35 | Cl.O=C1NC2(CCNCC2)CC1c1ccccc1 (configuration not stated) | -140.8
36 | Cc1nc(N2CCCC2)nc2c1CN(C(C)C)CC2.O=C(O)C(F)(F)F | -39.09
37 | Cc1nccc(NCc2cncc3c2CCN(S(C)(=O)=O)C3)n1.Cl | -112.1
38 | COc1cc(C)c(S(=O)(=O)CC(=O)N(C)C2CC2)cc1OC | -72.85
39 | O=C(COCC1CCCO1)N(Cc1cccnc1)c1ccc(F)cc1 (configuration not stated) | -38.29
40 | CN(C)C(=O)CC1CC2(CCN(Cc3cccs3)CC2)c2ccccc21.O=C(O)C(F)(F)F (configuration not stated) | 22.44
41 | CC(C)Cc1nc(OCC(=O)O)c(C#N)c2c1CCCC2 | -37.32
42 | CCOc1ccc2ccccc2c1CNCC1CCNCC1.Cl.Cl | 91.29
43 | Cc1nc2ccnn2c(C)c1CCC(=O)N1CCN(CCO)CC1 | -40.17
44 | Cc1ncnc2c1CCN(C(=O)Cc1ccccn1)CC2.O=C(O)C(F)(F)F | -129.8
45 | O=C(O)C1(O)CCN(c2ccnc3c(C(F)(F)F)cccc23)CC1 | -178.3
46 | CN(Cc1cc2n(n1)CCNC2)Cc1n[nH]c2c1CCC2 | -20.1

Row | Compound | Percent Effect [%]
47 | Cc1cccc(C(=O)N2CC[C@@H]3CN(c4ncccn4)CCO[C@@H]3C2)c1 | 3.612
48 | O=C(NC[C@H]1CCCC[C@H]1O)c1cccc2[nH]c(-c3cccs3)nc12 | -57.07
49 | COCCN(Cc1cccnc1)S(=O)(=O)c1ccc(F)cc1C | -88.98
50 | FC(F)(F)C1CCCn2c(CNCc3ccco3)nnc21 (configuration not stated) | -67.88
51 | COc1cc(OC)c(C2CC(=O)Oc3cc(C)[nH]c(=O)c32)c(OC)c1 (configuration not stated) | -23.56
52 | CNC(=O)N1CCCCC1c1nnc2n1CCCC2 (configuration not stated) | -92.12
53 | Cc1cc(C(F)(F)F)nc(CCNC(C)Cn2nc(C)cc2C)n1 (configuration not stated) | 25.86
54 | Cn1ncc2c1CN(Cc1ccccc1F)CC2COCC1CC1.O=C(O)C(F)(F)F.O=C(O)C(F)(F)F (configuration not stated) | -47.59
55 | CCN1CCCN(S(=O)(=O)c2cc3ccccc3o2)CC1 | 83.88
56 | CCC(NC(=O)CCCN1CCCCC1)c1cn2cccnc2n1 (configuration not stated) | -61.92
57 | Cn1cc(CN2CC[C@H]3O[C@H](C(=O)NC4CC4)CC[C@H]32)c2ccccc21.O=C(O)C(F)(F)F | 22.79
58 | CCc1nc(C(=O)N(CC)CC(=O)Nc2cc(Cl)ccc2C)c[nH]1 | -127.3
59 | Cc1cc(N(C)CCN(C)C2CCCC2)n2nc(C)cc2n1 | 53.42
60 | CN1CCN(Cc2ccccc2CNC(=O)c2ccc(Br)cc2)CC1 | 45.05
61 | O=S(=O)(N1CCCC1)N(Cc1ccccc1)CC1CCCO1 (configuration not stated) | -64.47
62 | Cc1ncncc1C(=O)N1CCOC(c2nc(C(C)C)n[nH]2)C1 (configuration not stated) | -146.2
63 | Cc1cccc(C(C(=O)NCC2(O)CCCCC2)N(C)C)c1 (configuration not stated) | -49.85
64 | CC(C)[C@@H]1CN(Cc2ccccn2)C[C@H]1NS(=O)(=O)N(C)C | -49.07
65 | CN(C)S(=O)(=O)N1CC[C@]2(O)CCN(Cc3cccc(F)c3)C[C@@H]2C1 | 18.33
66 | CN(C)S(=O)(=O)N1CC[C@]2(O)CCN(Cc3cc(F)cc(F)c3)C[C@@H]2C1 | -90.9
67 | CC(C)(C)C(=O)NCc1nccn1CCc1ccccc1 | 10.03
68 | CC(C)c1cc(NC(=O)c2ccncc2)[nH]n1 | -141
69 | O=c1[nH]c(CN2CCOC(Cn3cccn3)C2)nc2ccccc12 (configuration not stated) | -93.34

Row | Compound | Percent Effect [%]
70 | Cc1cc(NCCC(=O)NC2CCCCC2)nc(-c2ccncc2)n1 | -22.05
71 | CC(C)[C@@H]1CN(Cc2ccsc2)C[C@H]1NS(=O)(=O)N(C)C | 65.02
72 | Cc1cc(C[C@@H]2CCC[C@H]2NCc2c[nH]nc2-c2ccccc2)on1.O=C(O)CC(O)(CC(=O)O)C(=O)O | 55.35
73 | O=C1NC(c2ccccc2)=N[C@@]12CC[C@@H]1CN(Cc3ccncc3)C[C@@H]12 | 12.66
74 | Cc1nc(C)n(CC2CCCN2Cc2nc(N)c3ccccc3n2)n1 (configuration not stated) | -104.3
75 | CSc1ccc(CN(CCO)C(=O)CCc2ccc(O)cc2)cc1 | -83.46
76 | CN(C)c1ncccc1CNCc1cccc(O)c1 | -22.48
77 | CNCc1cc(F)ccc1Oc1ccc(F)cc1 | 15.63
78 | COc1ccc(CN2C[C@@H](CN(C)CCO)[C@@H](CO)C2)cc1Cl | -13.19
79 | O=C(CCN1CCCCCC1c1ccco1)N1CCOCC1 (configuration not stated) | -45.72
80 | Cn1cc(CNC2CCCOc3c(Cl)cccc32)cn1 (configuration not stated) | 17.16
81 | CC(C)c1nn(C)c(N(C)C)c1CNCc1cccc2c1OCO2 | 16.39
82 | CC(C)CN1CC(C(=O)NCCOc2ccc3c(c2)OCO3)CC1=O (configuration not stated) | -115.4
83 | CN1CCC(O)(CNCc2ccc(F)c(C(F)(F)F)c2)CC1 | 82.66
84 | COc1ccnc(N2CCC(OCCN3CCCCC3)C2)n1 (configuration not stated) | 51.05
85 | CCN1CC2(CC1=O)CN(C(C)=O)CCN(C(=O)NC)C2 (configuration not stated) | -42.52
86 | CCc1ncc(C(=O)NC(C)(C)C(=O)OC)s1 | -64.84
87 | CCc1nc(CN2CCCC(N(C)Cc3nc(C)c(C)o3)C2)no1 (configuration not stated) | -5.85
88 | COC(=O)c1cc2c(=O)n(C3CC3)ccc2nc1C | -61.53
89 | Cc1ccc(CNC(C)c2nnc3n2CCCC3)o1 (configuration not stated) | -20.3
90 | FC(F)Oc1ccccc1CN1CCCC(c2nccn2CC2CC2)C1 (configuration not stated) | 86.3
91 | Cc1nc(C)n(CC2CCCN(Cc3ccc(F)cc3C#N)C2)n1 (configuration not stated) | -108
92 | O=C(CCN1CCCC(CO)(CC2CC2)C1)NCc1cccc(Cl)c1 (configuration not stated) | 79.46
